# Experimental data: PubChem BioAssay (Tox21)
# Records with an inconclusive call do not appear. Values without a mark were called inactive. The call rests on the fitted dose curve; in most records, active means well fitted cell-killing curve with a large enough effect in the repeat runs; inconclusive means weak or mixed curves, or effect the other way; inactive means no such curve, though single readings can be large or run the other way.
# Assay: qHTS assay for small molecule activators of the heat shock response signaling pathway - cell viability counter screen (AID 743209); further: nearly all actives have a fitted effect of over 50% in size
# Details: HSE-bla HeLa viability, CellTiter-Glo luminescence, 5 h; series mostly up to 62.6 µM; activity change, negative = cytotoxicity: at the top concentration
# Excerpt: U.S. Tox21 Program National Center for Advancing Translational Sciences [NCATS] NIH Chemical Genomics Center [NCGC] U.S. Environmental Protection Agency [EPA] National Institutes of Environmental Health Sciences [NIEHS] National Toxicology Program [NTP] U.S. Food and Drug Administration [FDA] Tox21 Assay Overview: Various chemicals, environmental and physiological stress conditions may lead to the activation of heat shock response/ unfolded protein response (HSR/UPR). There are three heat shock transcription factors (HSFs) (HSF-1, -2, and -4) mediating transcriptional regulation of the human HSR. To identify the compounds that activate HSR signaling, HSE-bla HeLa cell line (Invitrogen, Carlsbad, CA, USA) containing a beta-lactamase reporter gene under the control of the heat shock response elements was used to screen Tox21 10K compound library. The cytotoxicity of the Tox21 compound library against the HSE-bla HeLa cell line was tested in parallel by measuring the cell viability using CellTiter-Glo assay (Promega, Madison, WI) in the same wells.
# Tox21 Assay Protocol Summary: The CellSensor HSE-bla HeLa cells (Invitrogen, Carlsbad, CA, USA) were dispensed at 1500 cells/6uL/well into 1536-well black wall/clear bottom plates using a Multidrop combi (Thermo Fisher Scientific, Waltham, MA) dispenser. After the assay plates were incubated at 37 C and 5% CO2 overnight, 23 nL of compounds dissolved in DMSO, positive controls or DMSO only was transferred to the assay plate by a Pintool station (Kalypsys, San Diego, CA). The plates were incubated at 37 C for 5 h. After 1 uL of LiveBLAzerTM B/G FRET substrate was added using a Flying Reagent Dispenser (FRD, Beckman Coulter, Indianapolis, IN, USA), the plates were incubated at room temperature for 2.5 h, and fluorescence intensity was measured by an Envision plate reader (PerkinElmer, Shelton, CT). For cell viability readout that measures cytotoxicity, 3 ul/well of CellTiter-Glo reagent was added into the assay plates using a FRD. After 30 min incubation at room temperature, the luminescence intensity in the plates was measured using a ViewLux (PerkinElmer) plate reader.
# On the % scale 0 is the no-effect control and ±100 the full control effect.
row,Structure (SMILES),"activity change, negative = cytotoxicity"
1,CC(C)(O)C(=O)O,-7.91%
2,Cc1nc(C)c(C)nc1C,2.51%
3,C=CCCC,-0.0892% [at 81.1 µM]
4,O=C(O)c1ccc(O)c(O)c1,8.43%
5,CCOc1cc(OCC)c(C(C)=O)cc1OCC,-1.47%
6,Cc1cc(C)n(CO)n1,3.62%
7,C[Si](C)(C)O[Si](C)(C)O[Si](C)(C)C,8.15%
8,O=C(OC1C[C@H]2CC[C@@H](C1)[N+]21CCCC1)C(O)(c1ccccc1)c1ccccc1 (stereo not given in full),11.4%
9,CCCCCCCCCC(C)C=O (stereo not given),-6.71%
10,Cc1ccc(NC=O)c(C)c1,20.9%
11,O=C(NC1CCN(CCc2c[nH]c3ccccc23)CC1)c1ccccc1,-17.5%
12,CC[C@H](NC(C)C)[C@H](O)c1ccc(O)c2[nH]c(=O)ccc12,2.02%
13,O=C(O)CNc1ccccc1,0.0744%
14,CCCCCCCCNC,-5.05%
15,CC(C)(C(=O)O)c1ccc(C(O)CCCN2CCC(C(O)(c3ccccc3)c3ccccc3)CC2)cc1 (stereo not given),11.8%
16,O=S(=O)(O)c1cc(Cl)c(Cl)cc1Cl,-5.26%
17,O=C(Cl)c1ccc(F)c(Cl)c1,-10%
18,COC(=O)C(C)(C)C,-6.88% [at 81.1 µM]
19,CCc1ccc(C(=O)C(C)CN2CCCCC2)cc1 (stereo not given),-17.7%
20,CC(=O)OCC(=O)[C@@]1(O)CC[C@H]2[C@@H]3CCC4=CC(=O)C=C[C@]4(C)[C@@]3(F)[C@@H](O)C[C@@]21C,-2.84%

row,Structure (SMILES),"activity change, negative = cytotoxicity"
1,Cc1ccc(NC(=O)c2ccc(CN3CCN(C)CC3)cc2)cc1Nc1nccc(-c2cccnc2)n1,-2.41%
2,CC1(COc2ccc(CC3SC(=O)NC3=O)cc2)CCCCC1 (stereo not given),-16.8%
3,Oc1ccc(CCNCCCCCCNCCc2ccccc2)cc1O,16.7%
4,Sc1nc(S)nc(S)n1,2.54%
5,N#Cc1ccc(CC(=O)c2cccc(C(F)(F)F)c2)cc1,-0.106%
6,CCCCCO,-3.96%
7,Nc1ccccc1Nc1ccccc1,-1.35%
8,OCCc1ccncc1,1.92%
9,O=[N+]([O-])c1ccccc1CCO,8.06% [at 81.1 µM]
10,CC(C)CC(C)(C)C,5.84% [at 81.1 µM]
11,NC(=O)c1cc[n+](CC2=C(C(=O)[O-])N3C(=O)[C@@H](NC(=O)Cc4cccs4)[C@H]3SC2)cc1,4.15%
12,CCOC(=O)CC(O)(CC(=O)OCC)C(=O)OCC,4.32%
13,COc1ccc(C(=O)c2ccc(C)cc2)c(O)c1,7.62% [at 81.1 µM]
14,C=CC(=O)NC(C)(C)C,3.62%
15,CCCOC(C)=O,-4.74%
16,COc1ccc(/C=C/c2cc(OC)cc(=O)o2)cc1,7.03%
17,CC(C)NC(=O)c1ccccc1N,0.95%
18,COC(=O)c1cc(Cl)ccc1[N+](=O)[O-],-3.39%
19,O=C1C=CCCC1,-0.148% [at 81.1 µM]
20,Cc1ccc(Cl)c(OCC(O)CNC(C)(C)C)c1 (stereo not given),28%
